Values without a mark were called inactive. The rule behind the calls is not given here.

What is called remaining activity is the signal under treatment as a percentage of the control signal.

The subject of this assay is Aerobactin synthetase IucA (Klebsiella pneumoniae, hypervirulent). In words: IucA enzyme inhibition, biochemical, LOPAC library, absorbance readout (AID 1346212).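 Note: 100% = no compound wells and 0% = no enzyme wells.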 The note with it: IucA enzyme assay, absorbance (OD) readout; hits give low values;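 tested at 8 µM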.
`O=C1NC(c2cccc([N+](=O)[O-])c2)=CCN1c1ccccc1O`: the remaining activity was 105%.
As for `C[C@@H]1[C@@H]2Cc3ccc(O)cc3[C@@]1(C)CCN2CC1CC1`, the remaining activity was 103%.
To `Cc1cc2c(cc1Cl)N(C(=O)Nc1ccc(Oc3cccnc3C)nc1)CC2` belongs 103%; to `CCCCCCCCCC[Si](C)(C)CCC(=O)NC(Cc1ccc(C)cc1)c1ccccc1` (centres undefined), 116%; to `CC(=O)c1ccc(S(=O)(=O)NC(=O)NC2CCCCC2)cc1`, 127%.
To `CC(C)[N+]1(C)[C@@H]2CC[C@H]1CC(OC(=O)C(CO)c1ccccc1)C2` (some centres undefined) belongs 118%; to `N[C@H](C(=O)O)[C@H]1C[C@@H]1C(=O)O`, 93.8%.
Regarding `CN1[C@@H]2CC(OC(=O)[C@H](CO)c3ccccc3)C[C@H]1[C@@H]1O[C@@H]12` (some centres undefined), the remaining activity was 105%.
Regarding `NCC(O)C1CCCCCCC1` (centres undefined), the remaining activity is 92.7%.

Source of the values: PubChem BioAssay.
